From PubChem BioAssay AID493240 (Broad Institute, 2011)
Out of some 1,300 compounds screened, about 270 (21%) were called active. How the calls were made is not given here. A selection follows. Entries with a potency or affinity are not part of this list.

Assay: cytotoxicity in parental SK-MEL-5 melanoma cells – cell-based, CellTiter-Glo, cherry-picked, set 3, orthogonal assay for MITF inhibitor project, dose response (AID 493240)
Conditions: SK-MEL-5 viability, ATP luminescence (CellTiter-Glo), 24 h; series mostly up to 35 µM; activity change, negative = viability loss: at the top concentration

| SMILES | activity change, negative = viability loss |
| --- | --- |
| Cc1cc(C(=O)Nc2ccc([N+](=O)[O-])cn2)cs1 | 1.28% (inactive) |
| CCOC(=O)c1cc2sccc2n1CC(=O)N1c2ccccc2CC1C (stereo unspecified) | -48.5% (inactive) |
| O=C(Nc1ccc2c(c1)OCCO2)c1cccc(Cl)c1Cl | 6.72% (inactive) |
| O=C(c1nnsc1S(=O)(=O)c1ccc(Cl)cc1)N1CCOCC1 | -10.9% (inactive) |
| CC(C)(CO)NC(=O)c1ccc2nc(Cc3cccc(Cl)c3)oc2c1 | 8.31% (inactive) |
| COc1ccc2cc3cc(C(=O)NCCc4ccc(OC)c(OC)c4)oc3nc2c1 | -23.3% (inactive) |
| Cc1ccccc1C(=O)O/N=C(\N)c1ccc([N+](=O)[O-])cc1 | -4.23% (inactive) |
| Nc1ccc(-c2ncc(-c3ccccc3)o2)cc1 | -2.92% (inactive) |
| CCOC(=O)CSC1=NC(=O)/C(=C\c2ccc(OC(C)=O)cc2)S1 | -10.5% (inactive) |
| CCOC(=O)CSC1=NC(=O)/C(=C\c2ccc(Cl)cc2)S1 | -52.8% (inactive) |
| CC(Oc1ccccc1)C(=O)Nc1nc(-c2ccccn2)cs1 (stereo unspecified) | -18.7% (inactive) |
| CC(C)(C)C1CCC(OC(=O)CN2CCCCC2)CC1 (stereo unspecified) | -11.8% (inactive) |
| CC(O)CNC(=O)C1CCN(Cc2ccc(OCc3ccccc3)cc2)CC1 (stereo unspecified) | -5.93% (inactive) |
| Cc1cc(C(=O)CN2C(=O)c3ccccc3S2(=O)=O)c(C)n1-c1ccccc1 | -9.62% (inactive) |
| O=C(N/N=C\c1cc(Br)ccc1O)c1ccc(S(=O)(=O)N2CCCCC2)cc1 | -30.4% (inactive) |
| COC(=O)[C@@H](C)NC(=O)c1ccc2oc(CCc3ccccc3)nc2c1 | 2.14% (inactive) |
| O=C(Nc1nc2ccccc2s1)c1ccccc1[N+](=O)[O-] | -11.7% (inactive) |
| Cc1nc2nc(C)c(NS(=O)(=O)c3ccc4c(c3)CCCC4)c(=O)n2[nH]1 | 3.77% (inactive) |
| COc1ccc(/C=C2\SC(=O)N(CCCC(=O)Nc3cc(Cl)ccc3C(=O)O)C2=O)cc1 | -7.19% (inactive) |
| CC(C)c1ccc(CNc2ncccn2)cc1 | 4.61% (inactive) |
| COC(=O)c1ccc(/C=C(\C#N)C(=O)NC(C)c2ccccc2)cc1 (stereo unspecified) | -23.5% (inactive) |
| Clc1ccc(-c2nc(-c3ccncc3)no2)c(Cl)c1 | 6.89% (inactive) |
| Cc1ccc(C2CC(C(F)(F)F)n3nc(C(=O)NCc4c(C)nn(C)c4C)c(Cl)c3N2)cc1 (stereo unspecified) | -39.3% (inactive) |
| Cc1nn(-c2ccccc2Cl)c(Cl)c1/C=N/Nc1cccc(C(=O)O)c1 | -8.47% (inactive) |

| SMILES | activity change, negative = viability loss |
| --- | --- |
| O=C(Nc1ccc(OC(F)(F)F)cc1)c1[nH]ncc1[N+](=O)[O-] | 6.68% (inactive) |
| C=CCNC(=O)Cn1nnc(-c2ccc(-c3ccc(OC)cc3)cc2)n1 | -0.141% (inactive) |
| C=CCOc1ccc(/C=C2\SC(=S)N(CCC(=O)O)C2=O)cc1 | 13.3% (inactive) |
| CCc1nc2oc3ccccc3c(=O)c2cc1C(=O)OC | -4.67% (inactive) |
| COc1ccc(S(=O)(=O)N2CCCCC2)cc1NC(=O)c1ccc([N+](=O)[O-])o1 | -35.1% (inactive) |
| CCCCOC(=O)c1[nH]c(C)c(C(=O)OC)c1C | -15.2% (inactive) |
| Oc1ccc(CNc2ccccc2F)c2cccnc12 | -40.5% (inactive) |
| O=C(Cn1ncc(Cl)c(Cl)c1=O)c1ccc(Cl)cc1 | -28.3% (inactive) |
| Nc1nnnn1/N=C/C(Br)=C/c1ccccc1 | -14.9% (inactive) |
| Cc1ccsc1C(=O)OCC(=O)Nc1sccc1C(N)=O | -4.08% (inactive) |
| CN(C)c1nc(C=C(C#N)C#N)c(Cl)n1-c1ccc(F)cc1 | -72.3% (inactive) |
| COc1ccc(-c2cc(-c3ccccc3O)[nH]n2)cc1OC | 5.33% (inactive) |
| COc1ccc(/C=N/Nc2ccccn2)cc1OC | 3.77% (inactive) |
| CCCCNC(=O)Nc1ccc(C2SCCS2)cc1 | -12.7% (inactive) |
| CN(C)Cc1c(O)ccc2c1O/C(=C\C=C\c1ccccc1)C2=O | 6.11% (inactive) |
| Cc1nc2ccccn2c1C(=O)/C=C/c1cccc([N+](=O)[O-])c1 | 13.3% (inactive) |
| O=C(/C=C/c1cccc([N+](=O)[O-])c1)n1cnc2ccccc21 | 23.4% (inactive) |
| CCCOC(=O)c1ccc(NC(=O)C2CCCO2)cc1 (stereo unspecified) | 11.9% (inactive) |
| CCOc1ccc(NC(=O)Nc2cccc(C(=O)O)c2)cc1 | -24.5% (inactive) |
| O=C(Nc1nnc(Cc2ccccc2)s1)c1ccccc1 | 10% (inactive) |
| Cc1ccc(O)c(NC(=O)c2ccc3c(c2)C(=O)N(CC(C)C)C3=O)c1 | -15.1% (inactive) |
| CCN(CC)C(=O)CCCOc1ccc(Cl)cc1Cl | -3.19% (inactive) |
| O=C(O)c1cccc(N/N=C/c2cccs2)c1 | -4.73% (inactive) |
| N#Cc1cc2c(nc1SC1CC(=O)N(c3ccccc3)C1=O)CCC2 (stereo unspecified) | -10.3% (inactive) |

| SMILES | activity change, negative = viability loss |
| --- | --- |
| Cc1ccc2nc3cc([N+](=O)[O-])cc([N+](=O)[O-])c3cc2c1 | -29.9% (inactive) |
| CCOC(=O)c1nnn(-c2ccc([N+](=O)[O-])cc2[N+](=O)[O-])c1C | -37.1% (inactive) |
| COc1ccc(Nc2oc(-c3ccc(OC)cc3)nc2C#N)cc1 | 8.58% (inactive) |
| Cc1cccc(-c2nc(C#N)c(NCc3ccco3)o2)c1 | 11.6% (inactive) |
| COC(=O)c1c(C)[nH]c(/C=N/Nc2ccccc2)c1C | -6.74% (inactive) |
| OCCNc1c2ccccc2nc2c(F)c(F)c(F)c(F)c12 | -36.1% (inactive) |
| FC(F)(F)Oc1ccc(-c2cn3cccnc3n2)cc1 | -0.472% (inactive) |
| COc1ccc(NC(=O)Nc2ccc(F)c(F)c2)c(OC)c1 | 4.2% (inactive) |
| Cc1ccc(-c2c[n+](Cc3ccc(Cl)cc3)c3n2CCC3)cc1 | -25.2% (inactive) |
| Cc1ccc(-c2c[n+](Cc3cccc(Cl)c3)c3n2CCC3)cc1 | -18.5% (inactive) |
| CC1CC(C)C[N+](=C2C=C(N3CCCC3)CC(C)(C)C2)C1 (stereo unspecified) | -40.1% (inactive) |
| COc1ccc(-c2noc(-c3cccs3)n2)cc1OC | 4.3% (inactive) |
| CCN(CC)S(=O)(=O)c1ccc(N2CCCC2)c(NC(=O)c2ccc([N+](=O)[O-])o2)c1 | -23.8% (inactive) |
| O=C(Nc1cccnc1Cl)c1cc(-c2ccco2)on1 | -0.292% (inactive) |
| CSc1nc(N)n2nc(-c3ccccc3)cc2n1 | -39.1% (inactive) |
| COc1ccc(C(NC(C)=O)c2ccc3cccnc3c2O)c(OC)c1 (stereo unspecified) | -15.9% (inactive) |
| COc1ccc(-c2csc(N(C)C(=O)c3ccco3)n2)cc1 | -3.54% (inactive) |
| CC(=O)c1sc(N/N=C\c2ccc(N(C)C)cc2)nc1C | 6.94% (inactive) |
| Cc1csc(N/N=C/c2ccc([N+](=O)[O-])cc2)n1 | -1.39% (inactive) |
| C(=N\Nc1cc(N2CCCCC2)ncn1)/c1ccco1 | 7.34% (inactive) |
| CCOc1ccc(C(=O)N2CCc3ccccc32)cc1 | 13.3% (inactive) |
| CC(=O)Oc1ccc(C)cc1-n1nc2ccccc2n1 | -20.8% (inactive) |
| CC(=O)Cn1ncc(Br)c(Br)c1=O | -30.7% (inactive) |
| O=C(CCCN1C(=O)S/C(=C\c2ccccc2)C1=O)NNC(=O)c1ccccc1O | -13.1% (inactive) |

| SMILES | activity change, negative = viability loss |
| --- | --- |
| O=C(CCCCl)NC(=S)Nc1ccc(N2CCOCC2)cc1 | -8.43% (inactive) |
| N/C(=N\OC(=O)Cc1cccs1)c1ccccc1 | 0.942% (inactive) |
| Cc1cc(C(=O)CSc2nnc3ccccn23)c(C)n1-c1ccccc1 | -10.6% (inactive) |
| O=C(Nc1cnc2ccccn2c1=O)c1ccc(F)cc1 | -6.16% (inactive) |
| CC1(C(=O)N/N=C/c2ccc([N+](=O)[O-])o2)CC1(Br)Br (stereo unspecified) | -26.3% (inactive) |
| Cc1ccc(NCC(=O)N/N=C\c2ccc([N+](=O)[O-])o2)cc1 | -19.5% (inactive) |
| Cc1ccc(NC(=O)CCC(=O)N/N=C/c2ccc([N+](=O)[O-])o2)cc1C | -18.4% (inactive) |
| O=C(Cc1ccc2c(c1)OCO2)NN=Cc1ccc([N+](=O)[O-])o1 | -42.9% (inactive) |
| CCCCn1c(=O)[nH]c(=O)c2c1nc(Cn1ncc(Cl)c(Cl)c1=O)n2CCC | -22.5% (inactive) |
| O=c1c(Cl)c(Cl)cnn1-c1ccccc1 | 9.14% (inactive) |
| CC(=O)OCCCNc1cc(Sc2ccc(Cl)cc2)c2nonc2c1[N+](=O)[O-] | -20.4% (inactive) |
| Cc1ccccc1OCc1nc2c3cnn(C)c3ncn2n1 | -14.4% (inactive) |
| c1cnc(SCCOc2ccc3c(c2)CCC3)nc1 | -7.47% (inactive) |
| Cc1ccc(NC(=O)c2cnc3ccccc3n2)cc1C | -2.28% (inactive) |
| CCn1nccc1C(=O)Nc1ccc(C)c(C)c1 | -20.2% (inactive) |
| ClC1(Cl)CC1CSc1nnc(-c2ccncc2)o1 (stereo unspecified) | -9.13% (inactive) |
| O=C(Nc1ccc2nc3n(c(=O)c2c1)CCCCC3)c1cc([N+](=O)[O-])ccc1F | -9.63% (inactive) |
| CC1CCN(CC2C(=O)O[C@@H]3C[C@@]4(C)CCC[C@H](C)C4=C[C@H]23)CC(C)(C)C1 (stereo partly specified) | 11.1% (inactive) |
| COc1cc(C(=O)N/N=C(\c2ccccc2)c2ccccn2)cc(OC)c1OC | -31.3% (inactive) |
| O=C(NCc1ccc2c(c1)OCO2)c1cc(=O)[nH]c2ccccc12 | 6.22% (inactive) |
| COc1ccc(N(Cc2cc(=O)[nH]c3ccccc23)C(=O)CCl)cc1 | -30.3% (inactive) |
| CCC(=O)OCCNc1cc(Sc2nccn2C)c2nonc2c1[N+](=O)[O-] | -33.1% (inactive) |
| O=C1c2ccccc2C(=O)N1CCSc1ccccc1 | -4.55% (inactive) |
| CN(c1ccc2nc3ccccc3c(=O)n2n1)C1CCCCC1 | -39.1% (inactive) |

| SMILES | activity change, negative = viability loss |
| --- | --- |
| Cc1ccc(NC(=O)c2cc(-c3cccs3)on2)cc1 | 2.76% (inactive) |
| O=C(CCl)Nc1cn(-c2ccccc2)nc1-c1ccccc1 | -17.3% (inactive) |
| Cc1ccc2oc(C(Cl)(Cl)Cl)cc(=O)c2c1 | -6.41% (inactive) |
| O=C(CCl)N1c2ccccc2CCc2ccccc21 | -16.3% (inactive) |
| Cc1ccc(NC(=O)/C=C/c2ccc([N+](=O)[O-])s2)c(C)c1 | 18.1% (inactive) |
| CCCOc1ccc(C(=O)C(CN2CCCC2)c2ccccc2)cc1 (stereo unspecified) | -40% (inactive) |
| CCSC1(SCC)N=C(N)C2(C#N)C(c3ccc(F)cc3)C12C#N (stereo unspecified) | -37.1% (inactive) |
| O=C(CCCc1ccccc1)Nc1cccc(C(=O)O)c1 | -5.13% (inactive) |
| O=C(CSCc1c(F)cccc1F)Nc1ccccc1 | 2.98% (inactive) |
| CSc1nc(N)n2nc(-c3ccc(Cl)cc3)cc2n1 | -3.88% (inactive) |
| N#C/C(=C\C=C\c1ccccc1[N+](=O)[O-])C(=O)NC1CCCCC1 | -38.9% (inactive) |
| CN(C)c1nc(-c2ccccn2)nnc1-c1ccccc1 | -10.7% (inactive) |
| CCOc1cc(/C=C\[N+](=O)[O-])ccc1OCC(=O)N1CCOCC1 | -19.4% (inactive) |
| CS(=O)(=O)c1ccc2nc(NC(=O)c3ccccc3Br)sc2c1 | -3.07% (inactive) |
| COc1ccc(-n2ncc3c(N4CCCCC4)ncnc32)cc1 | -42.2% (inactive) |
| CN(C)c1cc[n+](CC(=O)c2ccc(-c3ccccc3)cc2)cc1 | -43.2% (inactive) |
| COc1cccc(NC(=O)c2cnn(-c3ccccc3)c2C)c1 | -15.4% (inactive) |
| CN1CCN(CCCOc2ccc(-c3ccccc3)cc2)CC1 | -25.3% (inactive) |
| O=C(CCl)N1N=C(c2ccco2)CC1c1cccs1 (stereo unspecified) | -17.2% (inactive) |
| CC(C)(C)OC(=O)N1CCN(C(=O)c2nc[nH]c2C(=O)N2CCN(c3ccccc3)CC2)CC1 | -30.5% (inactive) |
